# Laboratory results: PubChem BioAssay (NCI)
# The panel holds about 79,000 compounds, 15% with a hit somewhere; the sample as a whole holds those more often. A number with no mark means an inactive call. The source made the active and inactive calls. Rule as the data show it: active = growth inhibition above about 70%; inactive = the rest.
# Experiment: NCI Yeast Anticancer Drug Screen. Data for the bub3 strain (AID 167)
# Details: S. cerevisiae bub3 mutant strain, at 5.0 µM (retest, dose inferred, filed as 0.5), stronger effect = higher value
# Outline: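 Growth of a checkpoint-deficient yeast mutant is measured after compound exposure. Values represent inhibition relative to vehicle.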
row,SMILES,growth inhibition
1,NC(=O)NC(=O)N/N=C/c1ccc([N+](=O)[O-])o1,-5%
2,O=[N+]([O-])/C=C\c1csc2ccccc12,92% (active)
3,O=[N+]([O-])c1ccc2c(c1)CCc1ccccc1-2,-15%
4,CC1=C(C)CC2C(=O)C(C(O)CC(C)C)=CC(=O)C2C1 (stereo not given),-10%
5,CCC(=O)OC1CCC(C2CCCCC2)CC1 (stereo not given),65%
6,Cc1cc(C2C(O)C(c3cc(C)on3)C2(C)O)no1 (stereo not given),2%
7,CC(C)C(Sc1nc(-c2ccccc2)c(-c2ccccc2)[nH]1)C(=O)NN (stereo not given),29%
8,C/C(=N\NC(=O)N/N=C(\C)c1ccccn1)c1ccccn1,2%
9,COC(=O)CCCCCCCCCCC(=O)O,-4%
10,CCCCCCCCCCCCNC(=O)C[n+]1cccc(C(N)=O)c1,-9%
11,Nc1ccccc1N=Cc1ccccc1O,-12%
12,N#Cc1c(-c2ccc(Cl)cc2)c2c(n(C3OC(CO)C(O)C(O)C3O)c1=S)CCCC2 (stereo not given),3%
13,CC(C)(C)CC(C)(C)N[P+](NC(C)(C)CC(C)(C)C)(NC(C)(C)CC(C)(C)C)NC(C)(C)CC(C)(C)C,96% (active)
14,CC(=O)OC1C(OC(C)=O)C2C(C)CC3OC(=O)C(C)C3CC2(C)C1OC(C)=O (stereo not given),9%
15,NNC(=O)c1ccc(N)cc1O,-1%
16,Nc1ccc2c(c1)C(=O)c1ccccc1-2,2%
17,Cc1cn(C(C#N)=C(C#N)C#N)c2ccccc12,-2%
18,FC(F)(F)COP1(OCC(F)(F)F)=NP(OCC(F)(F)F)(OCC(F)(F)F)=NP(c2ccccc2)(c2ccccc2)=N1,-5%
19,O=c1oc(-c2ccccc2Br)ns1,-8%
20,CC(=O)N1C(C(=O)NNc2ccccc2)CSC1c1ccccc1 (stereo not given),57%

row,SMILES,growth inhibition
1,O=[N+]([O-])/C=C/c1cc2c(ccc3ccccc32)[nH]1,96% (active)
2,CN(C)CCCC1(c2ccccc2)SC(C)(C)c2ccc(Cl)cc21 (stereo not given),-2%
3,O=c1[nH]c2ccccc2c2oc3ccccc3c12,-10%
4,O=C(c1ccccc1)c1cn(/N=C\c2ccccc2)c(=O)nc1-c1ccccc1,16%
5,Cc1ccc(S(=O)(=O)OCCc2ccc(Cl)cc2)cc1,9%
6,COC(=O)CC1(O)c2cc(OC)c3cccc(OC)c3c2CCC1(C)C(=O)OC (stereo not given),83% (active)
7,CC(C)CC(NC(=O)SCc1ccccc1)C(=O)O (stereo not given),2%
8,COc1ccc(/C=C/c2ccnc3ccccc23)cc1,48%
9,N#CC1=C(N)OC(/C=C/c2ccccc2)=C(C#N)C1c1ccccc1 (stereo not given),23%
10,COc1ccc(C(=O)C(CN2CCOCC2)CN2CCOCC2)cc1,10%
11,N/N=C(/N)SCCCCCCCCCCS/C(N)=N/N,-6%
12,OC(CBr)C[n+]1cccc2cc(Cl)ccc21 (stereo not given),-1%
13,O=C(O)C1C(C(=O)Nc2ccc3c(c2)Cc2ccccc2-3)C2(Cl)C(Cl)=C(Cl)C1(Cl)C2(Cl)Cl (stereo not given),14%
14,CSc1nc(COC(=O)NC(C)C)c(COC(=O)NC(C)C)n1-c1ccccc1,8%
15,CC(C)C[NH-].CC(C)C[NH-].[Cl][Pt+2]([Cl])([Cl])[Cl],70% (active)
16,c1ccc(N=c2sc3ccccc3sc2=Nc2ccccc2)cc1,93% (active)
17,[Cl-].[La+3].[O-]/N=C(\c1ccccc1)c1ccccn1.[O-]/N=C(\c1ccccc1)c1ccccn1.[O-]/N=C(\c1ccccc1)c1ccccn1,42%
18,Clc1ccc(SSN2CCCCC2)cc1,-1%
19,CCC(O)C(O)(c1ccccc1)c1nc2ccccc2s1 (stereo not given),-7%
20,ONC(=Nc1cccc2ccccc12)C(=Nc1cccc2ccccc12)NO,10%

# Same assay, conditions: S. cerevisiae bub3 mutant strain, at 50.0 µM (retest, dose inferred, filed as 5.0), stronger effect = higher value
row,SMILES,growth inhibition
1,NC(=O)NC(=O)N/N=C/c1ccc([N+](=O)[O-])o1,17%
2,O=[N+]([O-])/C=C\c1csc2ccccc12,99% (active)
3,O=[N+]([O-])c1ccc2c(c1)CCc1ccccc1-2,78% (active)
4,CC1=C(C)CC2C(=O)C(C(O)CC(C)C)=CC(=O)C2C1 (stereo not given),97% (active)
5,CCC(=O)OC1CCC(C2CCCCC2)CC1 (stereo not given),70% (active)
6,Cc1cc(C2C(O)C(c3cc(C)on3)C2(C)O)no1 (stereo not given),-1%
7,CC(C)C(Sc1nc(-c2ccccc2)c(-c2ccccc2)[nH]1)C(=O)NN (stereo not given),98% (active)
8,C/C(=N\NC(=O)N/N=C(\C)c1ccccn1)c1ccccn1,-13%
9,COC(=O)CCCCCCCCCCC(=O)O,-9%
10,CCCCCCCCCCCCNC(=O)C[n+]1cccc(C(N)=O)c1,76% (active)
11,Nc1ccccc1N=Cc1ccccc1O,63%
12,N#Cc1c(-c2ccc(Cl)cc2)c2c(n(C3OC(CO)C(O)C(O)C3O)c1=S)CCCC2 (stereo not given),96% (active)
13,CC(C)(C)CC(C)(C)N[P+](NC(C)(C)CC(C)(C)C)(NC(C)(C)CC(C)(C)C)NC(C)(C)CC(C)(C)C,99% (active)
14,CC(=O)OC1C(OC(C)=O)C2C(C)CC3OC(=O)C(C)C3CC2(C)C1OC(C)=O (stereo not given),80% (active)
15,NNC(=O)c1ccc(N)cc1O,-1%
16,Nc1ccc2c(c1)C(=O)c1ccccc1-2,9%
17,Cc1cn(C(C#N)=C(C#N)C#N)c2ccccc12,-3%
18,FC(F)(F)COP1(OCC(F)(F)F)=NP(OCC(F)(F)F)(OCC(F)(F)F)=NP(c2ccccc2)(c2ccccc2)=N1,-8%
19,O=c1oc(-c2ccccc2Br)ns1,99% (active)
20,CC(=O)N1C(C(=O)NNc2ccccc2)CSC1c1ccccc1 (stereo not given),93% (active)

row,SMILES,growth inhibition
1,O=[N+]([O-])/C=C/c1cc2c(ccc3ccccc32)[nH]1,98% (active)
2,CN(C)CCCC1(c2ccccc2)SC(C)(C)c2ccc(Cl)cc21 (stereo not given),11%
3,O=c1[nH]c2ccccc2c2oc3ccccc3c12,88% (active)
4,O=C(c1ccccc1)c1cn(/N=C\c2ccccc2)c(=O)nc1-c1ccccc1,97% (active)
5,Cc1ccc(S(=O)(=O)OCCc2ccc(Cl)cc2)cc1,22%
6,COC(=O)CC1(O)c2cc(OC)c3cccc(OC)c3c2CCC1(C)C(=O)OC (stereo not given),98% (active)
7,CC(C)CC(NC(=O)SCc1ccccc1)C(=O)O (stereo not given),1%
8,COc1ccc(/C=C/c2ccnc3ccccc23)cc1,99% (active)
9,N#CC1=C(N)OC(/C=C/c2ccccc2)=C(C#N)C1c1ccccc1 (stereo not given),81% (active)
10,COc1ccc(C(=O)C(CN2CCOCC2)CN2CCOCC2)cc1,-5%
11,N/N=C(/N)SCCCCCCCCCCS/C(N)=N/N,7%
12,OC(CBr)C[n+]1cccc2cc(Cl)ccc21 (stereo not given),6%
13,O=C(O)C1C(C(=O)Nc2ccc3c(c2)Cc2ccccc2-3)C2(Cl)C(Cl)=C(Cl)C1(Cl)C2(Cl)Cl (stereo not given),99% (active)
14,CSc1nc(COC(=O)NC(C)C)c(COC(=O)NC(C)C)n1-c1ccccc1,22%
15,CC(C)C[NH-].CC(C)C[NH-].[Cl][Pt+2]([Cl])([Cl])[Cl],99% (active)
16,c1ccc(N=c2sc3ccccc3sc2=Nc2ccccc2)cc1,76% (active)
17,[Cl-].[La+3].[O-]/N=C(\c1ccccc1)c1ccccn1.[O-]/N=C(\c1ccccc1)c1ccccn1.[O-]/N=C(\c1ccccc1)c1ccccn1,90% (active)
18,Clc1ccc(SSN2CCCCC2)cc1,70% (active)
19,CCC(O)C(O)(c1ccccc1)c1nc2ccccc2s1 (stereo not given),-12%
20,ONC(=Nc1cccc2ccccc12)C(=Nc1cccc2ccccc12)NO,97% (active)
